Screening data (PubChem)
AmpC inh no detg – qHTS Inhibitors of AmpC Beta-Lactamase (assay without detergent) | P00811 | AmpC nitrocefin hydrolysis, absorbance 480 nm, 0.0001% Triton | Potency, µM (series often up to 57.1 µM), actives largely listed as inhibitors | 330,000 tested, 0.52% active | AID 485341, 2010; note: nearly all actives have a fitted effect of over 20% in size
Target sequence (P00811 whole entry, looked up): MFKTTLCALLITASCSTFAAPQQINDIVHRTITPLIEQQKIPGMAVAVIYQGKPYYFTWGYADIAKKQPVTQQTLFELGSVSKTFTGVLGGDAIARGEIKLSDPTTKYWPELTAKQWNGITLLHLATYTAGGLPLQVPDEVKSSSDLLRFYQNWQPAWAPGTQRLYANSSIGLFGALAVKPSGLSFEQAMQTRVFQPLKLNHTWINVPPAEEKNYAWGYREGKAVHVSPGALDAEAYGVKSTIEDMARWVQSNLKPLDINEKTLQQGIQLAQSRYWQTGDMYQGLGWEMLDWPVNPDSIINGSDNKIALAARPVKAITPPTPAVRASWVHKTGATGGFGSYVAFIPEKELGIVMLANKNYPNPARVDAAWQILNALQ
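20 mM phosphate pH 7.0 + 0.01% (detergent screen) or 0.0001% Triton X-100; 5.3 nM AmpC reagent; cpd preinc 15 min RT; nitrocefin (800 uM stock) to start; A480 q20 s × 4 min; Activity was normalised to no-enzyme and no-compound control wells.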
SARS PLP yeast – qHTS of Yeast-based Assay for SARS-CoV PLP | S. cerevisiae expressing SARS-CoV PLpro, growth rescue | 330,000 tested, 0.19% active | Potency, µM (top dose mostly 32.9 µM), actives largely listed as activators; calls by dose curve; note: nearly all actives have a fitted effect of over 55% in size
AMA1 RON2 block – qHTS for Inhibitors of AMA1-RON; Towards Development of Antimalarial Drug Lead: Primary Screen | Plasmodium falciparum AMA1 (3D7) - RON2 peptide interaction | AlphaScreen AMA1-biotinylated RON2 peptide binding | Potency, µM (highest dose often 58.2 µM), hits mostly inhibitors | 360,000 tested, 0.2% active | AID 720542, 2013; note: nearly all actives have a fitted effect of over 45% in size
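AMA1 (3D7) with his tag at 25 nM final met compounds first, then biotinylated RON2 peptide at 25 nM; detection used donor plus acceptor beads, 10 µg/mL apiece, read by AlphaScreen after 30 min at room temperature.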
AmpC detergent – qHTS Inhibitors of AmpC Beta-Lactamase (assay with detergent); 370,000 tested, 0.041% active; AID 485294, 2010; AmpC hydrolysis of nitrocefin, absorbance 480 nm, 0.01% Triton; P00811; Potency, µM (highest dose often 114 µM), usual class: inhibitors; note: nearly all actives have a fitted effect of over 25% in size
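AmpC (5.3 nM in the dispensed reagent) in 20 mM phosphate pH 7.0 with 0.01% (detergent screen) or 0.0001% Triton X-100 was preincubated with compounds for 15 min at room temperature. Nitrocefin was then added from an 800 uM solution, and hydrolysis was followed at 480 nm.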
NS1 function inh – qHTS Assay for Inhibitors of Influenza NS1 Protein Function. Potency, µM (top dose mostly 46.1 µM). 270,000 tested, 0.4% active. AID 2326, 2010; calls by dose curve; note: actives are rising curves; nearly all actives have a fitted effect of over 50% in size
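In this qHTS, NS1 from influenza A is expressed in budding yeast, where it slows growth. Cells are switched from glucose to 2% galactose medium (pH 6.0, -URA), treated with compound, and growth recovery is read at OD600.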
Hits are given with their value; – = inactive; ? = inconclusive; · = no result shown; [ ] = dose if it differs, or a comment. The list is not random: actives were taken first. Their share in the collection is about 0.99%. Unless noted, calls come from the whole dose curve; as a rule, active = well fitted curve in the direction sought with a large enough effect; inconclusive = small, poorly fitted or top-dose-only effect, or another doubt; inactive = no such curve, though single readings can be large; an effect the other way counts as inactive or inconclusive.

SMILES | AmpC inh no detg | SARS PLP yeast | AMA1 RON2 block | AmpC detergent | NS1 function inh
COc1ccccc1NS(=O)(=O)c1cc(NC(=O)c2ccc(=O)[nH]c2)ccc1N1CCOCC1 | 14µM | – | –[2.32 µM] | – | –
CCCC1=C/C(=C/c2ccc(-c3ccccc3OC)o2)C(=O)O1 | 32µM | – | – | ? | –
CCOc1ccc2nc(SC3CC(=O)N(c4cccc(OC)c4)C3=O)sc2c1 (stereo not given) | 8.9µM | – | – | – | –
COc1cccc(NC(=O)c2ccc3c(c2)OCO3)c1 | – | – | – | – | –
O[C@@H](c1cc(-c2ccc(Cl)cc2)nc2ccccc12)C1CCCCN1 (stereo not given in full) | · | · | · | · | –
Cc1cc(O)c(C(C[N+](=O)[O-])c2ccc(Cl)cc2)c(=O)o1 (stereo not given) | – | – | – | – | –
COc1ccc(OC)c(S(=O)(=O)Nc2cc3c(C(C)=O)c(C)oc3c3ccccc23)c1 | · | · | · | – | ·
CNCCC=C1c2ccccc2C=Cc2ccccc21 | · | · | – | · | ·
COc1ccc2c(c1)CC/C(=C\Nc1ccc3c(c1)OCO3)C2=O | 10µM | – | – | – | –
CCN1CCN(C(=O)C2CCN(C(=O)Nc3ccccc3)CC2)CC1 | – | – | – | – | ·
CCC(=O)Nc1cccc(NC(=O)c2ccc3c(c2)OCO3)c1 | 0.14µM | – | – | – | –
Cc1ccc(CCNC(=O)C2CCN(S(=O)(=O)c3c(C)nn(C)c3C)CC2)cc1 | 2.5µM | – | – | ? | –
COc1ccccc1NC(=O)C1=C(C)Nc2nc(SCc3ccccc3Cl)nn2C1c1cccnc1 (stereo not given) | · | · | · | – | ·
O=C(COC(=O)C1CC1)c1c[nH]c2ccccc12 | – | – | – | ? | –
CC(=O)C1=C(C)OC(N)=C(C#N)C1c1cc2cc(C)c(C)cc2nc1Cl (stereo not given) | 0.32µM | – | – | – | –
Cc1ccccc1N1CC(C(=O)Nc2nnc(SCC(=O)Nc3nccs3)s2)CC1=O (stereo not given) | 28µM | – | – | – | –
FC(F)(F)c1cccc(N2CCN(c3ncnc4c3nc3n4CCCC3)CC2)c1 | · | · | · | – | ·
O=C(N/N=C/c1ccoc1)c1ccccc1Br | – | ? | – | – | –
CCCn1c2ccccc2c2cnn(CC(=O)NCC3CCN(Cc4ccccc4C)CC3)c(=O)c21 | · | · | · | – | ·
Nc1nc(SCc2ccc(Cl)cc2Cl)nc2nc3c(cc12)CCCC3 | 16µM | – | – | – | –
Cc1ccc(C)c(/C=N/n2cc(-c3ccccc3)[nH]c2=S)c1 | 16µM | – | – | – | ·
CCOC(=O)C1CCCN(C2=C(NS(=O)(=O)c3ccc(Br)cc3)C(=O)c3ccccc3C2=O)C1 (stereo not given) | – | ? | 13µM | – | –
CC(=O)ON=C1C=CC(=C(C#N)c2ccccc2)C=C1 | · | · | 28µM | · | ·
N#Cc1ccc2c(c1)C[C@]1(c3ccsc3)Oc3c(c(=O)oc4ccccc34)C2O1 | 5µM | –[6.58 µM] | · | –[22.9 µM] | –
N#Cc1cccc(NC(=O)Nc2cccs2)c1 | ? | – | – | – | –
SMILES | AmpC inh no detg | SARS PLP yeast | AMA1 RON2 block | AmpC detergent | NS1 function inh
Cc1ccc(NC(=S)Nc2cccnc2)c(S(=O)(=O)N2CCCCC2)c1 | 14µM | – | – | – | ·
O=C(CCCn1c(=O)c2sccc2n(Cc2cc(=O)n3ccccc3n2)c1=O)NCc1ccco1 | 40µM | – | – | ? | –
CCCC(=O)Nc1nnc(SCc2cc(=O)n3ccccc3n2)s1 | · | · | · | – | ·
O=C(N/N=C/c1ccoc1)c1cc(Br)ccc1O | 7.9µM | – | – | – | –
COC(=O)c1c(C)oc2c1cc(NS(=O)(=O)c1cccs1)c1ccccc12 | 11µM | – | – | – | –
Cn1c(=O)c2nc(SCC(=O)Nc3cc(Cl)ccc3Cl)n(C)c2n(C)c1=O | · | · | · | – | ·
NC(=O)CN1CCN(C(=O)Nc2ccccc2)CC1 | 22µM | – | – | – | –
COc1ccc(-c2noc(Cn3c(=O)c4ccccc4n(CC(=O)Nc4cccc(OC)c4)c3=O)n2)cc1 | · | · | · | – | ·
COc1cc(Cl)c(NC(=O)c2cc3ccccn3n2)c(OC)c1 | · | · | · | – | ·
FC(F)Sc1ccc(NC(=S)NC(c2ccccc2)c2ccccc2)cc1 | 18µM | – | – | – | ·
CCc1cccc(NC(=O)Nc2cccs2)c1 | 16µM | – | – | – | –
